# The supplement of paper PMC10811239
# Counter-ions that a name gives are not always drawn.
# Key:
# Assay in all cases: bioluminescence (viable cell) signal fold change after vs before treatment, normalised to DMSO (ratio); higher = more tumour cell growth / less inhibition
# Settings in all cases: 10 µM; treatment time 6 days
# [1] = tested on: LEGO organoid PT (PTEN-/-; TP53-/-)
# Protocol: (§1)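 Luc2-labelled iPSC-derived glioblastoma-like organoids (LEGOs, genotypes PT = PTEN-/-;TP53-/-, PTCC = plus CDKN2A/B-/-, PTN = plus NF1-/-) were treated with 10 uM drug for 6 days (applied every other day) at 37 C. Bioluminescence imaging was done before treatment and 2 days after the last dose. BLI signals were normalised to the DMSO control on the same day and then to the pre-treatment signal (N=3).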
# [2] = tested on: LEGO organoid PTCC (PTEN-/-; TP53-/-; CDKN2A-/-; CDKN2B-/-)
# Protocol: as §1
# [3] = tested on: LEGO organoid PTN (PTEN-/-; TP53-/-; NF1-/-)
# Protocol: as §1
SMILES,bioluminescence [1],bioluminescence [2],bioluminescence [3]
CCc1cc2c(cc1N1CCC(N3CCOCC3)CC1)C(C)(C)c1[nH]c3cc(C#N)ccc3c1C2=O [Alectinib],1.13,2.57,0.961
O=NN(CCCl)C(=O)NC1CCCCC1 [Lomustine],2.59,1.17,1.92
COC(=O)/C=C/C(=O)OC [Dimethyl fumarate],0.759,0.94,1.44
NC[C@H]1CC[C@H](C(=O)O)CC1 [Amstat],1.51,0.622,0.778
CCCNS(=O)(=O)Nc1ncnc(OCCOc2ncc(Br)cn2)c1-c1ccc(Br)cc1 [Macitentan],1.16,0.835,0.938
CC(C)(S)[C@@H](N)C(=O)O [d-penicillamin],0.964,0.914,1.11
CC(CN(C)C)CN1c2ccccc2CCc2ccccc21.O=C(O)/C=C\C(=O)O (configuration not stated) [Trimipramine maleate],0.503,0.61,1.58
CN(C)CCC[C@@]1(c2ccc(F)cc2)OCc2cc(C#N)ccc21.O=C(O)C(=O)O [Escitalopram Oxalate],1.52,0.773,0.956
NC(=O)c1cn(Cc2c(F)cccc2F)nn1 [Rufinamide],0.54,2.69,1
O=C(NC1CCN(CCCCC2(C(=O)NCC(F)(F)F)c3ccccc3-c3ccccc32)CC1)c1ccccc1-c1ccc(C(F)(F)F)cc1 [Lomitapide],0.0143,0.124,0
COc1c(N2CCNC(C)C2)c(F)cc2c(=O)c(C(=O)O)cn(C3CC3)c12 (configuration not stated) [Gatifloxacin],1.66,0.933,4.79
Nc1ncn([C@H]2C[C@H](O)[C@@H](CO)O2)c(=O)n1 [Decitabine],1.2,1.67,1.09
Nc1ccn([C@@H]2CS[C@H](CO)O2)c(=O)n1 [Lamivudine],0.906,0.674,1.2
COc1cc2c(cc1OC)C(=O)C(CC1CCN(Cc3ccccc3)CC1)C2 (configuration not stated) [Donepezil],0.84,0.645,1.1
Nc1nc(NC2CC2)c2ncn([C@H]3C=C[C@@H](CO)C3)c2n1.Nc1nc(NC2CC2)c2ncn([C@H]3C=C[C@@H](CO)C3)c2n1.O=S(=O)(O)O [Abacavir sulfate],0.703,1.28,1.95
CCN(CC)CCNC(=O)c1c(C)[nH]c(/C=C2\C(=O)Nc3ccc(F)cc32)c1C [Sunitinib],0.391,0.536,0.687
CN(C)C(=N)NC(=N)N.Cl [Metformin hydrochloride],2.55,1.27,1.35
O=C(c1cc(Cc2n[nH]c(=O)c3ccccc23)ccc1F)N1CCN(C(=O)C2CC2)CC1 [Olaparib],1.23,1.32,0.865
COc1cc(C(C)=O)ccc1OCCCN1CCC(c2noc3cc(F)ccc23)CC1 [Iloperidone],1.45,1.06,2.12
CN1C(=O)OC(C)(C)C1=O [Trimethadione],0.57,1.38,0.909
CCN(CC)CCNC(=O)c1cc(Cl)c(N)cc1OC [5-Chloro-2-methoxyprocainamide],1.1,0.329,1.62
CN1[C@@H]2CCC[C@H]1C[C@@H](NC(=O)c1nn(C)c3ccccc13)C2.Cl [Granisetron hydrochloride],0.715,0.701,1.92
CC/C(=C(/CC)c1ccc(O)cc1)c1ccc(O)cc1 [Diethylstilbestrol],1.01,0.673,2.47
CS(=O)(=O)c1cccc(C[C@H](NC(=O)c2c(Cl)cc3c(c2Cl)CCN(C(=O)c2ccc4ccoc4c2)C3)C(=O)O)c1 [Lifitegrast],1.49,1.08,0.439
CCCCOc1ccc(C(=O)CCN2CCCCC2)cc1.Cl [Dyclonine hydrochloride],0.967,1.03,1.13
CN(C)CCc1c[nH]c2ccc(C[C@H]3COC(=O)N3)cc12 [Zolmitriptan],0.724,1.52,1.34
O=c1[nH]c(=O)n(C2CCCO2)cc1F (configuration not stated) [Tegafur],1.04,1.14,0.727
Nc1nc2c(ncn2COC(CO)CO)c(=O)[nH]1 [Ganciclovir],4.35,1.62,2.38
O=C(CCCCCCC(=O)Nc1ccccc1)NO [Vorinostat],1.13,0.409,0.384
